# Measurements: the supplement of paper PMC3342239
# Structures can show the parent of a compound that is named as a salt.
# Tested on: Saccharomyces cerevisiae
# Experiment: fraction of cells in G1 phase (DNA content, flow cytometry); higher = more cells with unreplicated DNA (G1 delay)
# Conditions: temperature: 30 C; YPD; JTY2953 pdr5 snq2 (sensitized); drug added to: cultures diluted from stationary phase; 6-7 h
# Summary of the method: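 Overnight cultures of sensitized JTY2953 were diluted 1∶200 into drug at a final 20 µg/ml and fixed after 6–7 h, and further runs treated dividing JTY2953 or BY4741, fixing them 6 h and 4.33 h later respectively. All growth used YPD at 30°C with S. cerevisiae and library drugs. After ethanol fixation and SYTOX Green staining, flow cytometry recorded 10,000 events. The G1 fraction equals the Dean-Jett-Fox G1 peak area over the G1 plus G2/M areas.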
row,Compound,fraction of cells in G1 phase
1,C#C[C@]1(O)CC[C@H]2[C@@H]3CCC4=CC(=O)CC[C@@H]4[C@H]3CC[C@@]21C [Norethindrone] (67.0176 µM),0.552
2,CCCOc1ccc2[nH]c(NC(=O)OC)nc2c1 [Oxibendazole] (80.2338 µM),0.481
3,Nc1c2c(nc3ccccc13)CCCC2 [Tacrine HCl] (100.873 µM),0.541
4,CC12CC3CC(C)(C1)CC(N)(C3)C2 [Memantine HCl] (111.54 µM),0.532
5,N=C(N)N1CCc2ccccc2C1 [Debrisoquin sulfate] (114.132 µM),0.513
6,NC[C@@H]1O[C@H](O[C@H]2[C@@H](O)[C@H](O[C@@H]3[C@@H](O)[C@H](N)C[C@H](N)[C@H]3O[C@H]3O[C@H](CN)[C@@H](O)[C@H](O)[C@H]3N)O[C@@H]2CO)[C@H](N)[C@@H](O)[C@@H]1O [Neomycin sulfate] (32.5386 µM),0.495
7,C[C@]12CC[C@@H]3c4ccc(O)cc4CC[C@H]3[C@@H]1C[C@@H](O)[C@@H]2O [Estriol] (69.3505 µM),0.535
8,CC1=C(/C=C/C(C)=C/C=C/C(C)=C/C(=O)O)C(C)(C)CCC1 [Retinoic acid] (66.5679 µM),0.524
9,N=c1nc(N2CCCCC2)cc(N)n1O [Minoxidil] (95.5782 µM),0.522
10,CC(C)Cc1ccc(C(C)C(=O)O)cc1 (stereo unspecified) [Ibuprofen] (96.9522 µM),0.575
11,CN(C)CCC=C1c2ccccc2CCc2ccccc21 [Amitriptyline HCl] (63.7146 µM),0.418
